Source: the supplement of paper PMC8975748
Structures can show the parent of a compound that is named as a salt.

test system: Saccharomyces cerevisiae BY4741 SeMeCo community; experiment: z-score of subpopulation abundance vs DMSO median, subpopulation auxotrophic for LUM; higher = larger share of this subpopulation than in DMSO controls; conditions: 10 µM; 24 h; SM minimal medium; subpopulation (auxotrophy): LUM
Protocol: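 Fluorescent four-plasmid SeMeCo (self-establishing metabolically cooperating S. cerevisiae BY4741 community; plasmids pH-mRuby2, pL-mWasabi, pU-eCFP, pM-TagRFP657) was grown 24 h in minimal SM medium with each Selleck FDA-approved drug at 10 µM in 384-well plates. Cells were fixed and imaged by high-content confocal microscopy. For each auxotrophic subpopulation (and the prototroph), a z-score gives the deviation from the DMSO vehicle-control population median.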

Compared with `Cc1c(OCC(F)(F)F)ccnc1C[S@@+]([O-])c1nc2ccccc2[nH]1` [Dexlansoprazole], `O=c1[nH]c2ccccc2n1CCN1CCN(c2cccc(C(F)(F)F)c2)CC1` [Flibanserin] is lower in “z-score of subpopulation abundance” value: 0.16 for the first, -0.43 for the second.

Compared with `CN[C@@H]1[C@H](O)[C@H](NC)[C@H]2O[C@@]3(O)C(=O)C[C@@H](C)O[C@H]3O[C@@H]2[C@H]1O` [Spectinomycin 2HCl], `O=c1c(-c2ccc(O)cc2)coc2c([C@@H]3O[C@H](CO)[C@@H](O)[C@H](O)[C@H]3O)c(O)ccc12` [Puerarin] is lower in “z-score of subpopulation abundance” value: -0.18 for the first, -1.14 for the second.

Compared with `CCOC(=O)C1=C(COCCN)NC(C)=C(C(=O)OC)C1c1ccccc1Cl` (stereo not given) [Amlodipine Besylate], `COC(=O)C1=C(C)NC(C)=C(C(=O)OC(C)C)C1c1cccc2nonc12` (stereo not given) [Isradipine] is higher in “z-score of subpopulation abundance” value: -4.74 for the first, -0.39 for the second.

Compared with `C=C[C@H]1CN2CC[C@H]1C[C@@H]2[C@@H](O)c1ccnc2ccc(OC)cc12` [Quinidine sulfate], `C=C1CCN([C@H](C)[C@](O)(Cn2cncn2)c2ccc(F)cc2F)CC1` [Efinaconazole] is higher in “z-score of subpopulation abundance” value: 1.53 for the first, 7.49 for the second.

First: CC1(C)S[C@@H]2[C@H](NC(=O)C(c3ccccc3)S(=O)(=O)O)C(=O)N2[C@H]1C(=O)O (stereo not given in full) [Sulbenicillin Sodium]
Second: Cc1cc(O)c(C(=O)N[C@@H](C(=O)N[C@@H]2C(=O)N3C(C(=O)O)=C(CSc4nnnn4C)CS[C@H]23)c2ccc(O)cc2)cn1 [Cefpiramide sodium]
The “z-score of subpopulation abundance” value of the first is higher: 0.65 for the first, -0.42 for the second.

Going from `Cc1nnc(NS(=O)(=O)c2ccc(N)cc2)s1` [Sulfamethizole] to `CS(=O)(=O)Nc1ccc([N+](=O)[O-])cc1Oc1ccccc1` [Nimesulide], the “z-score of subpopulation abundance” value rises from -0.52 to 0.62.

Going from `CCN(Cc1ccncc1)C(=O)C(CO)c1ccccc1` (stereo not given) [Tropicamide] to `Cc1ccc(O)c([C@H](CCN(C(C)C)C(C)C)c2ccccc2)c1` [Tolterodine tartrate], the “z-score of subpopulation abundance” value rises from 0 to 1.3.

First: CC(NCCC(c1ccccc1)c1ccccc1)c1ccccc1 (stereo not given) [Fendiline hydrochloride]
Second: O=C(O)Cc1ccccc1Nc1c(Cl)cccc1Cl [Diclofenac Diethylamine]
The “z-score of subpopulation abundance” value of the first is higher: 0.05 for the first, -1.21 for the second.

Compared with `Cc1ccc2c(Cl)cc(Cl)c(O)c2n1` [Chlorquinaldol], `Nc1nc(N)nc(-c2cc(Cl)ccc2Cl)n1` [Irsogladine] is lower in “z-score of subpopulation abundance” value: 16.2 for the first, -0.45 for the second.

Compared with `O=C1C(N(CO)C(=O)NCO)N(CO)C(=O)N1CO` (stereo not given) [Diazolidinyl urea], `CCN1CCN(C(=O)N[C@@H](C(=O)N[C@@H]2C(=O)N3C(C(=O)O)=C(CSc4nnnn4C)CS[C@H]23)c2ccc(O)cc2)C(=O)C1=O` [Cefoperazone] is higher in “z-score of subpopulation abundance” value: -0.16 for the first, 0.47 for the second.

First: CCc1nn(CCCN2CCN(c3cccc(Cl)c3)CC2)c(=O)n1CCOc1ccccc1 [Nefazodone hydrochloride]
Second: CCC(C)n1ncn(-c2ccc(N3CCN(c4ccc(OCC5COC(Cn6cncn6)(c6ccc(Cl)cc6Cl)O5)cc4)CC3)cc2)c1=O (stereo not given) [Itraconazole]
The “z-score of subpopulation abundance” value of the first is lower: 0.49 for the first, 6.18 for the second.

Compared with `N/C(=N\N=C\c1ccc(Cl)cc1)N/N=C/c1ccc(Cl)cc1` [Robenidine Hydrochoride], `O=C(O)Cc1ccccc1Nc1c(Cl)cccc1Cl` [Diclofenac Sodium] is lower in “z-score of subpopulation abundance” value: 7.91 for the first, -0.98 for the second.

Compared with `CC(C)NNC(=O)c1ccncc1` [Iproniazid], `CN1C2CCCC1CC(NC(=O)c1nn(C)c3ccccc13)C2` (stereo not given) [Granisetron HCl] is higher in “z-score of subpopulation abundance” value: 0.03 for the first, 0.06 for the second.

First: Cc1cccc(C)c1NC(=O)C1CCCCN1C (stereo not given) [Mepivacaine]
Second: CCOC(=O)C1=C[C@]2(CC)CCCN3CCc4c(n1c1ccccc41)[C@@H]32 [Vinpocetine]
The “z-score of subpopulation abundance” value of the first is lower: 0.08 for the first, 0.25 for the second.

First: CN(C)CCCN1c2ccccc2Sc2ccc(Cl)cc21 [Chlorpromazine HCl]
Second: OCc1ccc(Cl)cc1Cl [2,4-dichlorobenzyl alcohol]
The “z-score of subpopulation abundance” value of the first is higher: 0.52 for the first, -0.03 for the second.

Compared with `CC(Cc1ccc(O)c(O)c1)C(C)Cc1ccc(O)c(O)c1` (stereo not given) [Nordihydroguaiaretic acid (NDGA)], `O=C(O)c1ccccc1O` [Salicylic acid] is lower in “z-score of subpopulation abundance” value: 0.39 for the first, -0.79 for the second.

First: COc1c(N2CCNC(C)C2)c(F)cc2c(=O)c(C(=O)O)cn(C3CC3)c12 (stereo not given) [Gatifloxacin]
Second: C[C@]12CC[C@@H]3c4ccc(O)cc4CC[C@H]3[C@@H]1C[C@@H](O)[C@@H]2O [Estriol]
The “z-score of subpopulation abundance” value of the first is lower: -0.33 for the first, -0.23 for the second.

Going from `CC1=Nc2ccc(Cl)cc2S(=O)(=O)N1` [Diazoxide] to `CN1CCc2cc3c(cc2C(=O)Cc2ccc4c(c2C1)OCO4)OCO3` [Protopine], the “z-score of subpopulation abundance” value rises from -0.9 to 1.38.

Going from `CO[C@@H]1[C@H](OC(=O)/C=C/C=C/C=C/C=C/C(=O)O)CC[C@]2(CO2)[C@H]1[C@@]1(C)O[C@@H]1CC=C(C)C` [Fumagillin] to `COCC(=O)Nc1cc(Sc2ccccc2)ccc1N=C(NC(=O)OC)NC(=O)OC` [Febantel], the “z-score of subpopulation abundance” value falls from 2.33 to 0.02.

Going from `C#CCN[C@@H]1CCc2ccccc21` [Rasagiline] to `O=C(Nc1cccc(C2=NCCN2)c1)Nc1cccc(C2=NCCN2)c1` [Imidocarb dipropionate], the “z-score of subpopulation abundance” value falls from 0.07 to -0.67.
